{
  "source": "paper PMC7862700",
  "about": "“An all-to-all approach to the identification of sequence-specific readers for epigenetic DNA modifications on cytosine”",
  "assay_in_all_cases": "DAPPL (digital affinity profiling via proximity ligation, sequencing); 10 mM Tris-HCl pH 7.5, 50 mM NaCl, 1 mM DTT, 4% glycerol, room temperature, 30 min; GST-TFs on glutathione beads, 16-mer random dsDNA library, 0.1% formaldehyde crosslink after washing; high values mean tight binding",
  "conditions_in_all_cases": "protein: recombinant; tags: N-terminal GST; dsDNA, one strand shown",
  "key": {"FLI1": {"molecular_target": "T1, FLI1 (Homo sapiens, UniProt Q01543 1-452)", "T1 sequence": "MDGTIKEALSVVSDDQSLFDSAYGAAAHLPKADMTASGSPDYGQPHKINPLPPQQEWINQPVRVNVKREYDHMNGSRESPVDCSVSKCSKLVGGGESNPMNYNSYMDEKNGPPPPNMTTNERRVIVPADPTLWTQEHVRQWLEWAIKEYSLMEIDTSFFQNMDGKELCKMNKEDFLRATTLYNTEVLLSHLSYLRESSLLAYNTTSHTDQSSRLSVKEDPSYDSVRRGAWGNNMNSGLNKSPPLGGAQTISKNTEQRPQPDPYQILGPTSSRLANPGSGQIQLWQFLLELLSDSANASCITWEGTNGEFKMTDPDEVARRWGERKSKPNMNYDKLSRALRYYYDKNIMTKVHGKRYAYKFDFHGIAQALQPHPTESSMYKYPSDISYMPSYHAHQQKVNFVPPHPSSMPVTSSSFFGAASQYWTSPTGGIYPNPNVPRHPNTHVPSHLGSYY", "in_short": "(§1)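 Pools were built from human transcription factors expressed in yeast as GST fusions, captured on glutathione beads and DNA-barcoded, along with a tag-only sample. Incubation with 200 nmole of a 16-mer random double-stranded DNA library lasted 30 min at room temperature in Tris/NaCl/DTT/glycerol buffer, and was followed by washing, 0.1% formaldehyde crosslinking, proximity ligation, PCR amplification and Illumina NextSeq500 sequencing. Binding signal is the quotient of each hexamer's read frequency for a factor and its frequency for the tag-only sample.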"}, "ELK1": {"molecular_target": "T2, ELK1 (Homo sapiens, UniProt P19419 1-428)", "T2 sequence": "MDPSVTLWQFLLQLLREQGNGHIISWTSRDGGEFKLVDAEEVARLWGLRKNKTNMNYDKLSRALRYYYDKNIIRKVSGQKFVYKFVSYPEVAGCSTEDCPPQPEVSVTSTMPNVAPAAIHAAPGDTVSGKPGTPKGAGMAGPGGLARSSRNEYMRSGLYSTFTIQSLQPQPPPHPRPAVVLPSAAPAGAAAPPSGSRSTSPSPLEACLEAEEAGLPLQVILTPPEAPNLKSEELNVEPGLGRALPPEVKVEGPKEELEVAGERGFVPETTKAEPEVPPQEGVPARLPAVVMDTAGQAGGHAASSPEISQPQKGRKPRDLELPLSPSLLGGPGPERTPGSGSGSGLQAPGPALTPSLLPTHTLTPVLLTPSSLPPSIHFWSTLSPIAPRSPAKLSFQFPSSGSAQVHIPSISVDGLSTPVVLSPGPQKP", "in_short": "as §1"}, "GABPA": {"molecular_target": "T3, GABPA (Homo sapiens, UniProt Q06546 1-454)", "T3 sequence": "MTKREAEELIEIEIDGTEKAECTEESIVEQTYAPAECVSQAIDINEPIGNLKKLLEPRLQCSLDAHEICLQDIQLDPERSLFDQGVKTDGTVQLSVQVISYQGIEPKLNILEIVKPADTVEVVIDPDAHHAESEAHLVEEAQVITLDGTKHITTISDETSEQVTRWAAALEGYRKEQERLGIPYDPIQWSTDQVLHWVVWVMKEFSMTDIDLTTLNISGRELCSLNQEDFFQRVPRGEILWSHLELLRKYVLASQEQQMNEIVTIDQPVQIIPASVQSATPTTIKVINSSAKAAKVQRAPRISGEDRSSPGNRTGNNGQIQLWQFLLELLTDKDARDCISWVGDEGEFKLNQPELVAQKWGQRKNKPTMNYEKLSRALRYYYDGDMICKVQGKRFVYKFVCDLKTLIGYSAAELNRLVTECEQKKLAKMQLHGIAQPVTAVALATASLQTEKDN", "in_short": "as §1"}, "ERG": {"molecular_target": "T4, ERG (Homo sapiens, UniProt P11308 1-479)", "T4 sequence": "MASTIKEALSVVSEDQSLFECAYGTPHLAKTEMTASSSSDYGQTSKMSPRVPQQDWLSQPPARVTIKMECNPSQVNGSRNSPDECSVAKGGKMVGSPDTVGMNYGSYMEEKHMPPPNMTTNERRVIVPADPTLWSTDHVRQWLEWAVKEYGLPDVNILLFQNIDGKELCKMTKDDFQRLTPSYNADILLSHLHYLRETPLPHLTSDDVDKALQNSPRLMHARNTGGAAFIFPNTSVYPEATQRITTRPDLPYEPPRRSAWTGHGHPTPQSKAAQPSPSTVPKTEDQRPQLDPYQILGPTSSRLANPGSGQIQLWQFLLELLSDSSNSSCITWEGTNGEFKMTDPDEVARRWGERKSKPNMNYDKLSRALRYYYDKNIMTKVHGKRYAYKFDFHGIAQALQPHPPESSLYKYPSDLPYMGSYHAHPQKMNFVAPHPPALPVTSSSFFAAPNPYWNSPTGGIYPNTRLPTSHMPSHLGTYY", "in_short": "as §1"}, "ELF1": {"molecular_target": "ELF1 (Homo sapiens, UniProt P32519 1-619)", "sequence (P32519 whole entry)": "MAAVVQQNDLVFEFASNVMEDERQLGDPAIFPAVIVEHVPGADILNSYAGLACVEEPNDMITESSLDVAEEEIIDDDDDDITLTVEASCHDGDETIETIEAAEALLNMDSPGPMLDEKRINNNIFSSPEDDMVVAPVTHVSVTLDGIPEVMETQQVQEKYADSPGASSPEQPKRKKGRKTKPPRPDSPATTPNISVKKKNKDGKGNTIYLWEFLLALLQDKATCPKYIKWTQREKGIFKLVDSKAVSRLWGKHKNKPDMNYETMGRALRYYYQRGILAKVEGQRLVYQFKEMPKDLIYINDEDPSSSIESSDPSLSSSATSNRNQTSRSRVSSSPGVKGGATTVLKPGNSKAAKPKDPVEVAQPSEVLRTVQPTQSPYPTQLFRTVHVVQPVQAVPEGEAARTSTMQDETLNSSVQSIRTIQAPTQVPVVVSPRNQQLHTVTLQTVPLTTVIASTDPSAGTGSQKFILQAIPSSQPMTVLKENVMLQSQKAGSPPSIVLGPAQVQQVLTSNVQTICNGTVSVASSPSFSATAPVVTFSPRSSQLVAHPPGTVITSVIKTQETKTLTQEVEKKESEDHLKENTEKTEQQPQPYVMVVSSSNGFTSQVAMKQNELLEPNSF", "in_short": "as §1"}, "EHF": {"molecular_target": "T5, EHF (Homo sapiens, UniProt Q9NZC4 1-300)", "T5 sequence": "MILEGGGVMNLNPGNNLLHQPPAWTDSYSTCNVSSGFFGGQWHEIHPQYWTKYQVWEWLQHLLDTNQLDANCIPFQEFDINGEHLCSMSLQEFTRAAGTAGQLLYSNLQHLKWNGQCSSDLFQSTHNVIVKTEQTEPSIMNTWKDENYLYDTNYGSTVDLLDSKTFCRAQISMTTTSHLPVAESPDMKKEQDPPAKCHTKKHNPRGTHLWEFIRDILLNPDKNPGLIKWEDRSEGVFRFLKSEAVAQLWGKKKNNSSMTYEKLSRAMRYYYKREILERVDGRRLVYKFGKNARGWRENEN", "in_short": "as §1"}, "SPI1": {"molecular_target": "SPI1 (Homo sapiens, UniProt P17947 1-270)", "in_short": "as §1"}, "SPIB": {"molecular_target": "SPIB (Homo sapiens, UniProt Q01892 1-262)", "sequence (Q01892 whole entry)": "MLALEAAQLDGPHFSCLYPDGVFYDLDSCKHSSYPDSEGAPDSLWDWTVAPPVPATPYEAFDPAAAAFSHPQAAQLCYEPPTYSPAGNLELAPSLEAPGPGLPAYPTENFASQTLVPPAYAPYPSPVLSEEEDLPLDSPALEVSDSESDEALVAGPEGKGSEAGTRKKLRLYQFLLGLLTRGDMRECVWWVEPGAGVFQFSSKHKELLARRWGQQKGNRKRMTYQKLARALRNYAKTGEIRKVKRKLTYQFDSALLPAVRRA", "in_short": "as §1"}, "ELK3": {"molecular_target": "T6, ELK3 (Homo sapiens, UniProt P41970 1-407)", "T6 sequence": "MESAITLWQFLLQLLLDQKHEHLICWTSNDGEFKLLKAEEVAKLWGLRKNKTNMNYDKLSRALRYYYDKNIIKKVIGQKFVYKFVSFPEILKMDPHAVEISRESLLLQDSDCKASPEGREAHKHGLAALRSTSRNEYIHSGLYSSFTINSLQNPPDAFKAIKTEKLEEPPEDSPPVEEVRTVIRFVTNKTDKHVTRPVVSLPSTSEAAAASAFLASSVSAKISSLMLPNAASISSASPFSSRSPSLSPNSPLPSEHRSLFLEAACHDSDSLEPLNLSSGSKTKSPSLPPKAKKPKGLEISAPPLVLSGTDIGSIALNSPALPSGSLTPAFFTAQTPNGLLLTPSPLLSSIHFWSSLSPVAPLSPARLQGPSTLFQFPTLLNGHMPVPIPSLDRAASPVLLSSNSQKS", "in_short": "as §1"}, "ETV5": {"molecular_target": "ETV5 (Homo sapiens, UniProt P41161 1-510)", "sequence (P41161 whole entry)": "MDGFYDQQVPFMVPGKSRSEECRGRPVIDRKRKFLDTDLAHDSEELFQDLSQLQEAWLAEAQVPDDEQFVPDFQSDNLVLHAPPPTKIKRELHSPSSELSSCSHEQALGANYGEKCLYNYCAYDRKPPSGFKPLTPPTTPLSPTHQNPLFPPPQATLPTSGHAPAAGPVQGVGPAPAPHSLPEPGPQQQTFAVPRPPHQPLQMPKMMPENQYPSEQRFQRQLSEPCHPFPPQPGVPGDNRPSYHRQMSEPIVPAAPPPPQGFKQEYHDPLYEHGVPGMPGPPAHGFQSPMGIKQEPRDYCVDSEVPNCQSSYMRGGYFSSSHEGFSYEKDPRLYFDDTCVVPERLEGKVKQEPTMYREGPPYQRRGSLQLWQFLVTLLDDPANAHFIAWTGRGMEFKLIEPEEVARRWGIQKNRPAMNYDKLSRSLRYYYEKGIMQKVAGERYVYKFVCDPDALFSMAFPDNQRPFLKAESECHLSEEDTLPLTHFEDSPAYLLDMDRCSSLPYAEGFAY", "in_short": "as §1"}},
  "data": [
    {"sequence": "TACCCC", "values": [
      {"measurement": "binding signal", "setting": "FLI1", "value": "1.14 fold enrichment (6-mer frequency, TF over GST control)"},
      {"measurement": "binding signal", "setting": "ELK1", "value": "1.11 fold enrichment (6-mer frequency, TF over GST control)"},
      {"measurement": "binding signal", "setting": "GABPA", "value": "1.16 fold enrichment (6-mer frequency, TF over GST control)"},
      {"measurement": "binding signal", "setting": "ERG", "value": "1.07 fold enrichment (6-mer frequency, TF over GST control)"},
      {"measurement": "binding signal", "setting": "ELF1", "value": "1.14 fold enrichment (6-mer frequency, TF over GST control)"},
      {"measurement": "binding signal", "setting": "EHF", "value": "1.12 fold enrichment (6-mer frequency, TF over GST control)"},
      {"measurement": "binding signal", "setting": "SPI1", "value": "1.11 fold enrichment (6-mer frequency, TF over GST control)"},
      {"measurement": "binding signal", "setting": "SPIB", "value": "1.09 fold enrichment (6-mer frequency, TF over GST control)"},
      {"measurement": "binding signal", "setting": "ELK3", "value": "1.11 fold enrichment (6-mer frequency, TF over GST control)"},
      {"measurement": "binding signal", "setting": "ETV5", "value": "1.07 fold enrichment (6-mer frequency, TF over GST control)"}
    ]}
  ]
}
